Molecules are shown by their SMILES.

The nature of this experiment: sensitizers of A549 cells to miR-34 induction, primary screen, imaging, A549 dox-inducible miR-34, nuclei and caspase counts (AID 1347080). Note: test concentration not given here. The following applies: A549 miR-34 inducible, Hoechst nuclei count, 48 h; measured here: relative caspase fold change +Dox/-Dox.
For `CC(C)(CO)C(O)C(=O)NCCC(=O)O` (configuration not stated), the fold change is 0.783. On to `CCC(=O)O[C@H]1CCC2C3CCc4cc(O)ccc4C3CC[C@@]21C` (some centres not stated), for which the fold change came to 2.49. The value for `CC/C=C\C/C=C\C/C=C\C/C=C\C/C=C\CCCC(=O)OCC` was 1.98. The value for `Oc1cc(O)c2c(c1)OC(c1ccc(O)c(O)c1)C(O)C2` (configuration not stated) was 1.18; that for `CC[N+]1(C)[C@@H]2CC[C@H]1CC(OC(=O)[C@H]1CCC(C(=O)OC3C[C@H]4CC[C@@H](C3)[N+]4(C)CC)(c3ccccc3)c3ccccc31)C2` (some centres not stated) was 1.08; that for `CCC(C)N1CCC2(CC1)N=c1c(c3c4c5c(C)c(O)c3c(O)c1=NC(=O)/C(C)=C/C=C/[C@H](C)[C@H](O)[C@@H](C)[C@@H](O)[C@@H](C)[C@H](OC(C)=O)[C@H](C)[C@@H](OC)/C=C/O[C@@](C)(O5)C4=O)N2` (some centres not stated) was 0.766. Turning to `CCC(C)[C@H]1O[C@]2(CC[C@@H]1C)C[C@@H]1C[C@@H](C/C=C(\C)[C@@H](OC3C[C@H](OC)C(O[C@H]4C[C@H](OC)[C@@H](O)[C@H](C)O4)[C@H](C)O3)[C@@H](C)/C=C/C=C3\CO[C@@H]4[C@H](O)C(C)=C[C@@H](C(=O)O1)[C@]34O)O2` (some centres not stated), the fold change turned out to be 1.61. As to `c1ccc(-c2[nH]ncc2-c2ccnc3ccccc23)nc1`, the fold change was found to be 0.903. Take `C[C@H]1[C@H](C)CC[C@]2(C(=O)O[C@@H]3O[C@H](COC4O[C@H](CO)[C@@H](OC5O[C@@H](C)[C@H](O)[C@@H](O)[C@H]5O)[C@H](O)[C@H]4O)[C@@H](O)[C@H](O)[C@H]3O)CC[C@]3(C)C(=CC[C@@H]4[C@@]5(C)C[C@@H](O)[C@H](O)[C@@](C)(CO)C5CC[C@]43C)[C@H]12` (some centres not stated): the fold change is 0.577.

Regarding `CCOC(=O)Oc1c(OC)cc(C(=O)O[C@@H]2C[C@@H]3CN4CCc5c([nH]c6cc(OC)ccc56)[C@H]4C[C@@H]3[C@H](C(=O)OC)[C@H]2OC)cc1OC`, the fold change amounted to 2.41.

For `CC(=O)N[C@@H]1[C@@H](O[C@H](C)C(=O)O)[C@H](O)[C@@H](CO)O[C@@H]1O`, the fold change amounted to 1.06. With `OCCN1C[C@@H](O)[C@@H](O)C(O)C1CO` (some centres not stated), the fold change worked out at 5.56. Consider `COc1cc2c(cc1OC)-c1[nH]nc(Nc3cccc(F)c3)c1C2`, for which the fold change was determined as 1.72. On to `CC(C)(C)NCC(O)COc1cccc2c1CC(O)C(O)C2` (configuration not stated), for which the fold change came to 1.39. As to `c1ccc2c3c([nH]c2c1)[C@H]1C2CCC([C@@H]4CCCN[C@H]24)N1CC3` (some centres not stated), the fold change was 1.3. For `CC12CCC3c4ccc(OC(=O)c5ccccc5)cc4CCC3C1CCC2O` (configuration not stated), the fold change is 2.66. Take `Oc1cccc(-c2nc(N3CCOCC3)c3sccc3n2)c1`: the fold change came to 0.61. As for `CC(C)CC(=O)N[C@H](C(=O)NC(C(=O)NC(CC(C)C)[C@@H](O)CC(=O)N[C@@H](C)C(=O)N[C@@H](CC(C)C)[C@@H](O)CC(=O)O)C(C)C)C(C)C` (some centres not stated), the fold change was 3.28. On to `CN1CC[C@]23c4ccccc4N[C@H]1[C@]21CCN(C)[C@H]3Nc2ccccc21`, for which the fold change was found to be 1.16.

On to `COc1c2ccoc2nc2c(OC)c(OC[C@@H](O)C(C)(C)O)ccc12`, for which the fold change was 1.39. On to `CC1OC(O[C@H]2/C=C/C=C/C=C/C=C/C=C/C=C/C=C/[C@H](C)[C@@H](O)[C@@H](C)[C@H](C)OC(=O)CC(O)CC(O)CCC(O)C(O)CC(O)CC3(O)C[C@H](O)C(C(=O)O)C(C2)O3)C(O)[C@H](N)C1O` (some centres not stated), for which the fold change stood at 0.836. Take `C=Cc1c(C)c2cc3nc(cc4[nH]c(cc5nc(cc1[nH]2)C(C)=C5CCC(=O)O)c(CCC(=O)O)c4C)[C@@]1(C)C3=CC=C(C(=O)OC)C1C(=O)OC` (some centres not stated): the fold change came out at 1.04.

The values are drawn from PubChem BioAssay.
